From PubChem BioAssay (EPA / NIEHS)
Activity calls are given as the source filed them. The calls were made as follows: active = hit-call score of the fitted dose curve at least 0.9, where 1 is the maximum; inactive = score below 0.9.

assay: Tanguay_ZF_120hpf_AXIS: Oregon State University Tanguay Lab 120 Hour Post-fertilization zebrafish Assay for Axial Malformation (AID 2284398)
Description: Tanguay_ZF_120hpf is a whole embryo, multiplexed endpoint assay using zebrafish larvae exposed for 120 hours post fertilization on a 96-well plate.Tanguay_ZF_120hpf_AXIS is one of one assay component(s) measured or calculated from the Tanguay_ZF_120hpf assay. It is designed to make measurements of zebrafish development as detected with brightfield microscopy of developing zebrafish embryos.Data from the assay component Tanguay_ZF_120hpf_AXIS was analyzed into 1 assay endpoints. This assay endpoint, Tanguay_ZF_120hpf_AXIS, was analyzed in the positive analysis fitting direction relative to DMSO as the negative control and baseline of activity. Using a type of morphology reporter, gain-of-signal activity can be used to understand changes in developmentals as they relate to the whole embryo. To generalize the intended target to other relatable targets, this assay endpoint is annotated to the zebrafish development intended target family, where the subfamily is body axis morphogenesis.
Zebrafish husbandry: Tropical 5D wild-type adult zebrafish were housed in at an approximate density of 1000 per 100 gallon tank at the Sinnhuber Aquatic Research Laboratory, Oregon State University, Corvallis, OR. Each tank was kept at standard laboratory conditions of 28C on a 14-h light/10-h dark photoperiod in fish water consisting of reverse osmosis water supplemented with a commercially available salt (Instant Ocean). Spawning funnels were placed into the tanks the night prior, and embryos were collected and staged. To increase bioavailability, the chorion was enzymatically removed using pronase (63.6mg/ml, >/= 3.5U/mg, Sigma-Aldrich: P5147) at 4 hours post fertilization (hpf) using a custom automated dechorionator.Chemical exposures: Six hpf dechorionated embryos were placed 1 embryo per well in a 96-well plate prefilled with 90 ul of EM using automated embryo placement systems (AEPS). Ten microliters of each row of dilution plate 2 was added to 2 exposure plates. The final DMSO concentration used was 0.64% (vol/vol). Thirty-two embryos were also exposed to 5uM trimethyltin chloride (positive control). Plates were sealed to prevent evaporation and foil covered to reduce light exposure and kept in a 28C incubator. Embryos were statically exposed until 120 hpf. At 24 hpf, embryos were assessed for photomotor response using a custom photomotor response analysis tool (PRAT) and for developmental toxicity endpoints (MO24: mortality at 24 hpf, DP: developmental progression, SM: spontaneous movement, and NC: notochord distortion). At 120 hpf, locomotor activity was measured using Viewpoint Zebralab and assessed for 13 endpoints. Zebrafish acquisition and analysis program (ZAAP), a custom program designed to inventory, acquire, and manage zebrafish data, was used to collect developmental endpoints as either present or absent (i.e., binary responses were recorded). If mortality occurred for an embryo (at either 24 or 120 hpf), the non-mortality endpoints were not measured.

SMILES | outcome | AC50
O=C(O)CCC(F)(F)C(F)(F)C(F)(F)C(F)(F)C(F)(F)C(F)(F)C(F)(F)F | inactive | 
OCC(O)CC(F)(F)C(F)(F)C(F)(F)C(F)(F)F (configuration not stated) | inactive | 
OCC(F)(F)C(F)(F)C(F)(F)CO | inactive | 
O=S(=O)(O)CCC(F)(F)C(F)(F)C(F)(F)C(F)(F)F | inactive | 
C[Si](Cl)(Cl)CCC(F)(F)C(F)(F)C(F)(F)C(F)(F)C(F)(F)C(F)(F)F | inactive | 
NC(=O)C(F)(F)C(F)(F)C(F)(F)C(F)(F)C(F)(F)C(F)(F)C(F)(F)F | inactive | 
CNS(=O)(=O)C(F)(F)C(F)(F)C(F)(F)C(F)(F)C(F)(F)C(F)(F)C(F)(F)C(F)(F)F | inactive | 
CCN(CCO)S(=O)(=O)C(F)(F)C(F)(F)C(F)(F)C(F)(F)C(F)(F)C(F)(F)C(F)(F)C(F)(F)F | inactive | 
O=C(O)C(F)(F)C(F)(F)C(F)(F)OC(F)(C(F)(F)F)C(F)(F)F | inactive | 
NS(=O)(=O)C(F)(F)C(F)(F)C(F)(F)C(F)(F)C(F)(F)C(F)(F)F | inactive | 
NC(=O)C(F)(F)C(F)(F)C(F)(F)C(F)F | inactive | 
FC(F)(F)C(F)(F)C(F)(F)C(F)(F)C(F)(F)C(F)(F)C(F)(F)CCI | inactive | 
NC(=O)C(F)(F)C(F)(F)C(F)(F)F | inactive | 
CN(C(=O)C(F)(F)C(F)(F)C(F)(F)F)[Si](C)(C)C | inactive | 
FC(F)(F)C(F)(F)C(F)(F)C(F)(F)C(F)(F)C(F)(F)CC[Si](Cl)(Cl)Cl | inactive | 
COC(F)(C(F)F)C(F)(F)F (configuration not stated) | inactive | 
CCOC(=O)CC(=O)C(F)(F)C(F)(F)F | inactive | 
OCCCCC(F)(F)C(F)(F)C(F)(F)C(F)(F)F | inactive | 
O=C(O)C(F)(F)C(F)(F)C(F)(F)C(=O)O | inactive | 

SMILES | outcome | AC50
O=S(=O)(OCC(F)(F)F)C(F)(F)C(F)(F)C(F)(F)C(F)(F)F | inactive | 
OCC(O)CC(F)(F)C(F)(F)C(F)(F)C(F)(F)C(F)(F)C(F)(F)C(F)(F)C(F)(F)F (configuration not stated) |  | 6.61 µM (active)
O=S(=O)(O)CCC(F)(F)C(F)(F)C(F)(F)C(F)(F)C(F)(F)C(F)(F)C(F)(F)C(F)(F)F | inactive | 
OCC(F)(F)C(F)(F)C(F)(F)C(F)(F)C(F)(F)C(F)(F)C(F)(F)C(F)(F)CO | inactive | 
OC(O)C(F)(F)C(F)(F)F | inactive | 
CO[Si](C)(CCC(F)(F)C(F)(F)C(F)(F)C(F)(F)C(F)(F)C(F)(F)F)OC | inactive | 
C=CC(=O)OCC(F)(F)C(F)(F)C(F)(F)C(F)(F)C(F)(F)C(F)(F)C(F)(F)C(F)F | inactive | 
O=C(F)C1(F)C(F)(F)C(F)(F)C(F)(F)C(F)(F)C1(F)F | inactive | 
NC(O)(C(F)(F)F)C(F)(F)F | inactive | 
O=S(=O)(Cl)C(F)(F)C(F)(F)C(F)(F)C(F)(F)C(F)(F)C(F)(F)C(F)(F)C(F)(F)F | inactive | 
O=C(O)CCC(F)(F)C(F)(F)C(F)(F)F | inactive | 
NC(=O)C(F)(F)C(F)(F)C(F)(F)C(F)(F)C(N)=O | inactive | 
O=C(O)C(F)(F)C(F)(F)C(F)(F)OC(F)(F)F | inactive | 
C=CC(=O)OCCC(F)(F)C(F)(F)C(F)(F)C(F)(F)F | inactive | 
FC(F)(F)C(F)(F)C(F)(F)CC1CO1 (configuration not stated) | inactive | 
C=CC(=O)OCC(F)(F)C(F)(F)C(F)(F)COC(=O)C=C | inactive | 
OCC(F)(F)C(F)(F)C(F)(F)C(F)(F)C(F)(F)C(F)(F)CO | inactive | 
OCCCC(F)(F)C(F)(F)C(F)(F)C(F)(F)C(F)(F)C(F)(F)C(F)(F)C(F)(F)F | inactive | 
